From PubChem BioAssay
Shown is part of a subset that was picked to be rich in hits.
Pf Dd2 growth: qHTS Primary assay for Inhibitors of Plasmodium falciparum Dd2 growth in vitro; P. falciparum Dd2 growth, SYBR Green, 72 h; Potency, µM (titrated, usually from 28.9 µM), for the others: top-dose activity, negative = inhibition, actives largely listed as inhibitors; 120,000 compounds, 4.3% hits; active = well fitted inhibition curve with a large enough effect;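 also: plate controls were DMSO vehicle for no effect and reference drug for full effect; nearly all actives have a fitted effect of over 65% in size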
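Readout: SYBR Green fluorescence, 485 nm excitation, 535 nm emission, after ~16 h lysis at 37C. Before that, Dd2-infected red cells (2.5% hematocrit) grew 72 h with compound, 29 uM top final concentration.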
* hit, by the source's call; i = inactive; ! = not confirmed by another sample; [ ] = remark or other dose. Potency is read from the fitted curve at half-maximal effect.

SMILES | Pf Dd2 growth
Cc1ccn(CC(=O)N2C[C@@H](CO)[C@H](c3nc(C4CC4)no3)C2)n1 | 25%
O=C(Nc1ccc([C@H]2OCC(=O)N(Cc3ccc(F)cc3)[C@@H]2CO)cc1)c1ccco1 | i
Cc1nnc2n1CCC(NC(=O)c1cnco1)CC2 (configuration not stated) | 25%
CCC(C)NC(=O)c1ccc2c(c1)N(Cc1ccccc1)C(=O)c1ccccc1S2 (configuration not stated) | -30%
COc1ccc(-n2nc(C3CCCN(C(=O)Cc4cccc(Cl)c4)C3)[nH]c2=O)cc1 (configuration not stated) | -23%
COCCNc1ncccc1-c1noc([C@@H]2CCCN2Cc2cc(OC)c(OC)c(OC)c2)n1 | -1%
O=C(CCC1CCCN(S(=O)(=O)c2cccc(F)c2)C1)NC1CCCCC1 (configuration not stated) | i
CCCCNc1oc(-c2ccc(COc3ccccc3C)o2)nc1C#N | 11µM*
Cc1ccc(-c2cc(N3CCCN(C(=O)Cc4ccc(F)cc4)CC3)n[nH]2)cc1C | i
O=C(Nc1cnc(-c2ccccc2)nc1)C1CCCC1 | -15%
O=c1c2sc3ccccc3c2n(Cc2cccc(C(F)(F)F)c2)c(=O)n1Cc1ccccc1 | -1%
CN1CCc2nc3sc(C(=O)Nc4ccccc4C(F)(F)F)c(N)c3cc2C1 | 8.9µM*
Cc1ccc(NC(=O)NCCc2ncc(C)n2C2CCC2)cc1C | -11%
COc1ccc(N2CCN(S(=O)(=O)c3cc(Br)cc4c3N(C(=O)C3CC3)CC4)CC2)cc1 | i
COC(=O)c1ccc2c(c1)sc(=NC(=O)c1ccc(S(=O)(=O)N3CCCCC3)cc1)n2C | 2%
COc1cccc(-c2nnc(SCC(=O)N(C)C3CCCCC3)o2)c1 | 0%
Cc1ccc(OCC(=O)N2CCC(c3noc(-c4ccccc4)n3)C2)cc1 (configuration not stated) | 14%[5.79 µM]
O=c1c2ccccc2nc(/C=C\c2ccc(F)cc2)n1-c1ccccc1F | i
COc1cccc(C2C(C(=O)Nc3ccccc3OC)=C(C)Nc3nc4ccccc4n32)c1 (configuration not stated) | 7.1µM*
O=C(Nc1ccc(Oc2ccccc2)cc1)O[C@@H]1CO[C@H]2[C@@H]1OC[C@@H]2NC(=S)Nc1ccccc1 | 7%
Cc1ccc(C(=O)NCC(c2ccc3c(c2)OCO3)N2CCN(c3ccc(F)cc3)CC2)cc1 (configuration not stated) | 13µM*
CN1C(=O)[C@H]2CN(Cc3cccc(C#N)c3)C[C@H]2C1=O | 56%
COc1nc2nc(CCc3ccccc3)n(C)c2cc1Nc1ccncn1 | -12%[44.1 µM]
Fc1ccc(-c2noc([C@@H]3Cc4nc[nH]c4CN3Cc3cccs3)n2)cc1Cl | 10µM*
O=C(Nc1ccc([C@H]2OCC(=O)N(Cc3ccc(F)cc3)[C@@H]2CO)cc1)c1cnccn1 | 2%
SMILES | Pf Dd2 growth
Cc1nc2ncccn2c1C(=O)N1CCNCC(C(=O)O)C1 (configuration not stated) | 6%
CCc1ccc(-c2nc3c(c(SCc4ccccc4F)n2)Cc2c(CO)cnc(C)c2O3)cc1 | -10%
Cc1cn2nc(C(=O)Nc3cccc(F)c3C)cc2c(N2CCCC2)n1 | i
CCc1ccc(C(=O)N2CCC(Cc3nc(C(C)C)no3)CC2)cc1 | -24%
CCCN1CCc2[nH]cnc2C12CCN(C(=O)[C@H]1Cc3ccccc3CN1)CC2 | 3%
Cc1ccc(C2Cn3nnc(C(=O)N4CCN(C(=O)Cc5cccc(F)c5)CC4)c3CO2)cc1 (configuration not stated) | -26%
c1cnc2nc(-c3c[nH]c4ccccc34)[nH]c2c1 | -11%[44.1 µM]
COc1ccc(CC(=O)NC2CCN(c3cc(-c4ccc(F)cc4)[nH]n3)C2)cc1 (configuration not stated) | -10%
CC(=O)NC1(C)CCN(Cc2cccc(-c3ccc(N4CCOCC4)cc3)c2)C1 (configuration not stated) | -3%[44.1 µM]
CS(=O)(=O)N1CCCC(C(=O)N2CCOCC2)CCNC(=O)CC1 (configuration not stated) | 39%
CCN1CCN(Cc2nc3cc(NC(=O)c4cccc([N+](=O)[O-])c4)ccc3n2CC)CC1 | 7.9µM*
Cc1ccc(-c2nc(-c3nnn4c3COC(c3ccc(Cl)cc3)C4)no2)cc1F (configuration not stated) | i
CN1CC(=O)N(C2CCCNCC2)Cc2c1ncnc2N1CCC(O)CC1 (configuration not stated) | 14%
CC(=O)c1cccc(NC(=O)Cn2c(=O)n(-c3cccc(C)c3)c(=O)c3c2cc(C)n3C)c1 | 46%
C=Cc1ccc(CSc2nc(-c3ccccc3Cl)nc3c2Cc2c(CO)cnc(C)c2O3)cc1 | 6.3µM*
COC(=O)C1=C(C)N=C2SC=C(CC(=O)NCc3ccccc3)N2C1c1ccccc1F (configuration not stated) | -19%
O=C1Nc2ccc(-c3ccc4c(c3)OCO4)cc2C(=O)N2CCN(C(=O)COc3ccccc3)C[C@H]12 | i
CN(C)C(C(=O)N1CCN(Cc2nccn2C)CC1)c1cccc(F)c1 (configuration not stated) | -5%
COc1ccc(CNC(=O)C[C@@H]2CCNC[C@@H]2Cc2cc(CC3CCCCC3)on2)cc1 | 11µM*
COc1cc2c(cc1OC)C(CNC(=O)CC(C)C)N(C(=O)NC(C)C)CC2 (configuration not stated) | i
CS(=O)(=O)N1CCC(C2CCN(C3CCOCC3)C2)CC1 (configuration not stated) | -18%
CCN(CC)Cc1cnc2c(C(=O)Nc3ccc(C)cc3Cl)cnn2c1 | -20%
COCCOc1ccc2c(n1)CCN(C(=O)C1(c3ccc(OC)cc3)CC1)C2 | 7.1µM*
O=C(NCc1ccc(F)cc1)c1cnc2c(c1)N([S+](=O)([O-])c1cccnc1)CCC2 | -18%[44.1 µM]
O=C(NCc1ccccc1)N1CCC(Cc2nc(-c3ccccc3)n[nH]2)C1 (configuration not stated) | -11%
SMILES | Pf Dd2 growth
CCN1CCN(c2oc(-c3ccc(COc4ccccc4C)o3)nc2C#N)CC1 | -14%
COc1ccccc1C(=O)N1CCc2nc(C3CC3)nc(-c3ccc(Cl)cc3)c2C1 | 11µM*
Cc1c(C(=O)Nc2ccc(F)cc2)sc2nc[nH]c(=O)c12 | 15%
O=C(Cn1cc(S(=O)(=O)c2ccc(F)cc2)c(=O)c2cc3c(cc21)OCO3)Nc1ccccc1 | 19%
C=CCn1cc(CN(Cc2ccco2)Cc2cccs2)c(C)n1 | -20%
Cn1c(Cn2cncn2)nnc1C1CCN(Cc2ccc3ccccc3n2)CC1 | -23%
Cc1ccc(NC(=O)C2CCCN(c3nnc(C)c4c(C)n(-c5ccccc5)nc34)C2)cc1Cl (configuration not stated) | 24%
O=C(c1cc(F)c(F)c(F)c1)N1CCC2(CCCNC2)C1 (configuration not stated) | 3%
CC(=O)N1CCc2c(sc3c2c(=O)n(-c2ccccc2)c(=O)n3CC(=O)c2ccccc2)C1 | 0%
Cc1cc(C(=O)N2CC(F)(F)C[C@H]2c2nc(C3CC3)no2)c(C)o1 | 3.2µM*
COc1ccc(Cl)cc1C(C(=O)O)N1CCCN(c2ncccn2)CC1 (configuration not stated) | -12%
CCn1c(=O)n(CC)c2cc(N3CCCCC3)c(NC(=O)Nc3ccccc3Cl)cc21 | 10µM*
Oc1ccc(-c2nc(C3CC3)nc3c2CN(Cc2ccccc2C(F)(F)F)CC3)cc1 | 2.5µM*!
Cc1ccc(-c2nc(C3CC(=O)N(C4CCCCC4)C3)no2)cc1 (configuration not stated) | 55%
CCC(=O)Nc1cccc(C(=O)N2CCN3C(=O)CN(C)C(=O)C3C2)c1 (configuration not stated) | 1%
CC(C)c1ccc(NC(=O)Cn2cc(S(=O)(=O)N3CCN(c4ccccc4F)CC3)c3ccccc3c2=O)cc1 | 10µM*
Clc1ccc(CN2CCc3nc(Nc4ccc5c(c4)OCCO5)ncc3C2)cc1 | i
CC(C)n1c(C2CCN(C(=O)c3n[nH]c4ccccc34)CC2)nn(C)c1=O | -18%
COc1ccc(Cl)cc1NC(=O)C1CCN(c2nnc(C)c3c(C)n(-c4ccccc4)nc23)CC1 | i
CN(C)S(=O)(=O)NCc1cccnc1N1CCN(c2ccccn2)CC1 | -4%
Cc1nnc(N2CCC(C(=O)NCc3cccc(Cl)c3)CC2)c2nn(-c3ccccc3)c(C)c12 | -1%
CNS(=O)(=O)c1ccc(CCC(=O)N2CC[C@H]3CC[C@@H](C2)N3)cc1 | 0%
Cc1cccc(Cn2c(SCc3ccc(C(=O)NCc4ccccc4F)cc3)nc3ccncc32)c1 | 11µM*
